The sample as a whole holds a higher share of hits than the screen did.
PI4K2A block: blocks human PI4K2A kinase activity. purified PI4K2A, ADP-Glo luminescence, 1 h; stronger effect = lower value. Q9BTU6. 420,000 compounds, 0.13% hits. AID 1346378. activity change, negative = inhibition, % at 76.9 µM; in the data active = activity change below about -50%; inconclusive = mostly about -30% to -49%;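 also: -100% = wells without enzyme as full effect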
Target sequence (Q9BTU6 whole entry, looked up): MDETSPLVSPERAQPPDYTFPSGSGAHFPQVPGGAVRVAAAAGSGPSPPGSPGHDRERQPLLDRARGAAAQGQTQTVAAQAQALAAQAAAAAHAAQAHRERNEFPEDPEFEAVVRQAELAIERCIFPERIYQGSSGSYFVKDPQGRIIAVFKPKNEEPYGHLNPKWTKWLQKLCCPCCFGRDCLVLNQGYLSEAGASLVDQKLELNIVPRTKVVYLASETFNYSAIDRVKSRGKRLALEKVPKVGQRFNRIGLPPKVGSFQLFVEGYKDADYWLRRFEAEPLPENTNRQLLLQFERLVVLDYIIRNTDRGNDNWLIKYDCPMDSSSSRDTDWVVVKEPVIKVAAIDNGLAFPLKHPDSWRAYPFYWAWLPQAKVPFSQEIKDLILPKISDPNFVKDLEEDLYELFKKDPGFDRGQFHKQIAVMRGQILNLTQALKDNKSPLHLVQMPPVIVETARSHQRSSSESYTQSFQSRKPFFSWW
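ADP-Glo luminescence measured ADP generated by PI4K2A enzyme (4 ug/mL before mixing) with 1.2 mM PI substrate (pre-mix) and 300 microM ATP (pre-mix). Tris pH7.5 buffer with MgCl2, Triton X-100; 1 h reaction at ambient temperature.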
HTT aggregate: mutant huntingtin aggregation inhibition; PC12 HttQ103-GFP aggregates, Acumen cytometry, 40 h; Potency, µM (highest dose often 46.1 µM), for the others: at the highest dose activity change, negative = inhibition, most hits filed as inhibitors; 220,000 compounds, 1.1% hits; also: potency is read from the fitted curve at half-maximal effect; % is scaled to controls: 0 for no effect and ±100 for the full control effect; nearly all actives have a fitted effect of over 60% in size
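PC12/HTTQ103-GFP, ecdysone-inducible; teb 100 nM; cpd qHTS titration; GFP aggregates read on laser cytometer, Ex 488/Em 500-530 nm.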
HTT cytoprotect: cytoprotection in Huntington HTT-Q103 PC12 cell model; PC12 HTT-Q103 induced, cytoprotection, ATP luminescence, 40 h; Potency, µM (series often up to 56.4 µM), for the others: cytoprotection (ATP increase), actives largely listed as activators; 230,000 compounds, 0.14% hits; also: potency is read from the fitted curve at half-maximal effect; % of control where 0% means no effect; nearly all actives have a fitted effect of over 45% in size
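Compounds added alongside 100 nM tebufenozide, which induces toxic Q103 huntingtin exon 1-GFP in stable PC12 cells; surviving cells quantified by luminescent ATP measurement. Medium: phenol red-free DMEM, 5% equine and 5% calf serum.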
GALK inh: inhibitors of human galactokinase; 270,000 compounds, 0.007% hits; AID 1868; Purified GALK, Kinase-Glo residual ATP luminescence; Potency, µM (titrated, usually from 57.5 µM), for the others: at the highest dose activity change, negative = inhibition, usual class: inhibitors; also: potency is read from the fitted curve at half-maximal effect; % is scaled to controls: 0 for no effect and ±100 for the full control effect
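ATP-depletion format; final 35 uM ATP, 100 uM D-galactose, 5 nM enzyme; pH 8.0 HEPES/Mg2+ buffer; 60 min RT; luminescence read 10 min after detection reagent.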
* = called active by the depositor; ? = inconclusive; · = no result shown; ! = not active in a repeat; [ ] = dose if it differs, or a comment. Unless noted, calls follow the shape of the dose curve; as a rule, active = well fitted curve in the direction sought with a large enough effect; inconclusive = small, poorly fitted or top-dose-only effect, or another doubt; inactive = no such curve, though single readings can be large; an effect the other way counts as inactive or inconclusive.

SMILES | PI4K2A block | HTT aggregate | HTT cytoprotect | GALK inh
O=C(O)COc1ccc(/C=C2\SC(=Nc3ccccc3)N(c3ccccc3)C2=O)cc1 | -1.0 | -19.6% | -17.8% | -1.4%
CN(C)Cc1c(-c2ccc(Cl)cc2)nc2ccccn12 | 2.0 | 0.0316µM* | -37.8% | -2.0%
CCNC(=O)OCC(CC)NC(=O)OCC(C)C (stereo unspecified) | 18.4 | 4.7% | -4.2% | 0.2%
Cc1ccc(NC2CNC(=O)NC2=O)cc1C (stereo unspecified) | 1.1 | · | · | ·
O=C(c1ccccc1)N1CCN(c2ncnc3sc4c(c23)CCC4)CC1 | -0.7 | 35.5µM* | -0.4%[10 µM] | 1.2%
Cc1cccc(OCC(=O)Nc2ccc(N3CCN(C(=O)c4ccccc4)CC3)cc2)c1 | 2.8 | 12.6µM* | 6.5%[0.074 µM] | 1.9%
CCC(C)Nc1nc(C)nc2c1oc1ccccc12 (stereo unspecified) | 2.0 | 33.8%[9.22 µM] | ? | 4.9%
CCC1C/C(=C\c2cccnc2)C(=O)/C(=C/c2cccnc2)C1 (stereo unspecified) | -14.1 | 22.4µM* | -36.6%[10 µM] | -2.4%
CCN1/C(=C\C(=S)Nc2ccccc2)Sc2ccccc21 | 3.2 | 16.9%[9.22 µM] | 22.9%[10 µM] | -0.9%
COc1ccc(CNC(=O)O[C@H]2CC[C@@]34CCCN3C(=O)CCC[C@H]4C2)cc1OC | 3.0 | · | · | ·
Clc1ccc2[nH]c3c(N4CCC5(CC4)OCCO5)ncnc3c2c1 | 10.7 | 8.91µM* | -97.6% | -1.3%
O=C1c2ccc3c4c(ccc(c24)C(=O)N1CCCCO)C(=O)N(CCCCO)C3=O | -7.8 | 5.01µM* | -233.0% | 4.4%
O=C(COc1ccc(Cl)cc1Cl)Nc1ccccn1 | -74.8* | 22.5% | -0.2% | 7.8%
NC(=S)n1[nH]c(-c2ccc([N+](=O)[O-])cc2)c(N=Nc2cccc([N+](=O)[O-])c2)c1=O | 0.7 | 12.6µM* | -120.6% | 12.0%
CC(C)(CO)N=C1NS(=O)(=O)c2cc([N+](=O)[O-])ccc21 | 3.1 | 10µM* | · | ·
C(=C\c1ccccc1)/CN1CCN(c2ncnc3c2oc2ccccc23)CC1 | 0.9 | 6.31µM* | -188.8%[0.074 µM] | 10.4%
c1ccc2c(c1)OCC(c1csc3ncnc(N4CCCCC4)c13)O2 (stereo unspecified) | -5.4 | 11.2µM* | 24.0%[10 µM] | -3.0%
COc1cc([N+](=O)[O-])cc(/C=N/NC(=O)C(C)Nc2cccc3ccccc23)c1O (stereo unspecified) | -2.4 | 12.6µM* | 21.9%[10 µM] | -0.5%
CC(=O)NC1(c2ccc(F)cc2)CCN(C(=O)Nc2ccc(F)cc2F)CC1 | -9.6 | 3.16µM* | -96.7%[10 µM] | 2.8%
CCOC(=O)c1c(C)[nH]c(C)c1-c1ccccc1OC | 7.8 | 9.3% | -21.7% | -0.2%
CC(CN1c2ccccc2Sc2ccccc21)N(C)C (stereo unspecified) | 1.8 | 28.2µM*! | -187.2% | -1.8%
COc1ccc(C(=O)Oc2cc(N)n(S(=O)(=O)c3ccccc3)n2)cc1 | 13.5 | ? | 0.708µM* | 5.8%
C[C@H]1COc2cccc(N3CCCC3)c2S(=O)(=O)N1C | -0.7 | · | · | ·
CN[C@@H]1[C@H](O)[C@H](NC)[C@@H]2O[C@]3(O)C(=O)C[C@@H](C)O[C@H]3O[C@@H]2[C@H]1O | · | · | 50.6% | ·
COc1ccc(OC)c(S(=O)(=O)N2CCCCC2C(=O)N2CCN(c3ccc(F)cc3)CC2)c1 (stereo unspecified) | 0.9 | · | · | ·
SMILES | PI4K2A block | HTT aggregate | HTT cytoprotect | GALK inh
CCOc1ccc(OCC(=O)Nc2nccs2)cc1 | -86.3* | -10.3%[9.22 µM] | -148.1% | ?
c1nc(N2CCOCC2)c2c3c(sc2n1)CCCC3 | 2.0 | ? | 12.8%[1.9 µM] | -0.8%
O=C(CCc1ccccc1)NNC(=O)c1ccccn1 | -9.7 | 12.6µM* | -79.5% | 6.6%
O=S(=O)(c1ccccc1)N1CCN(c2cc(-c3ccccc3)nc3ncnn23)CC1 | 1.2 | 11.2µM* | -18.6%[10 µM] | -2.8%
CC(CCC(C)C(C)(C)C)[C@@H]1CC[C@H]2C3C[C@H](OS(O)(=S)=S)[C@H]4C[C@H](OS(O)(=S)=S)[C@@H](OS(O)(=S)=S)C[C@]4(C)[C@H]3CC[C@]12C (stereo partly specified) (tested in a mixture with another compound) | -58.6* | · | · | ·
NS(=O)(=O)c1ccc(N2CCCCS2(=O)=O)cc1 | 0.0 | · | · | ·
Cn1c(Sc2ccc(Br)cc2)c(C=O)c2ccccc21 | 1.5 | 10µM* | -60.5% | 0.5%
O=C(N/N=C1/C[C@@H](O)[C@@H](O)[C@@H]2[C@@H]3C(=O)N(C[C@@H]4CCCO4)C(=O)[C@H]3CC[C@H]12)OCc1ccccc1 | · | · | -34.8%[10 µM] | ·
COc1ccc(OCC(=O)Nc2nccs2)cc1 | ? | 1.1%[9.22 µM] | -17.4%[10 µM] | 14.8%
O=C1CN=C(Nc2ccccc2Cl)N1c1ccccc1 | 3.9 | 2.82µM* | -83.1%[10 µM] | 1.1%
CC1CCCCC1NC(=O)COC(=O)c1c2c(nc3ccccc13)/C(=C\c1ccco1)CC2 (stereo unspecified) | -67.2* | · | · | ·
COc1cccc(-c2nnc3sc(C4CCCCC4)nn23)c1 | 1.2 | 2µM* | ? | 0.6%
O=C(Nc1cc(C(=O)N2CCCC2)ccc1N1CCCC1)c1ccccc1F | 1.1 | 2.6% | 17.3% | -0.6%
CCn1c(=O)c(C(=O)Nc2ccsc2C(=O)OC)c(O)c2ccccc21 | · | 7.08µM* | ? | 0.8%
Cc1ccc(OCC(=O)Nc2ccc(N3CCN(C(=O)c4ccc(C)cc4)CC3)cc2)cc1 | -3.2 | 37.1%[9.22 µM] | 39.3%[10 µM] | -0.9%
C[C@@H](Cc1ccccc1)Nc1ncnc2c1ncn2[C@@H]1O[C@@H](CO)[C@H](O)[C@@H]1O | · | · | 2.6%[1.9 µM] | ·
O=C(NNC(=O)C(c1ccccc1)c1ccccc1)c1ccccn1 | -13.5 | 10µM* | 10.3%[10 µM] | -0.7%
CCS(=O)(=O)c1c([N+](=O)[O-])ncn1C | -3.0 | 3.55µM* | · | 1.0%
O=C1CCC[C@H]2C[C@H](NCc3ccc(F)cc3F)CC[C@]23CCCN13 | -4.9 | · | · | ·
O=C(CN1C(=O)c2cccc3cccc1c23)NCc1ccc2c(c1)OCO2 | 0.3 | -12.9% | -11.0%[0.074 µM] | 1.6%
COc1ccc(-c2cc(C(F)(F)F)c3c(n2)sc2c(O)cc(=O)[nH]c23)c(OC)c1 | -56.0* | -29.5% | -18.5%[10 µM] | -1.7%
N#CCC[C@@H]1CC[C@]2(CCCN(C(=O)C3CCCCC3)C2)O1 | 4.6 | · | · | ·
Cc1cc2nnc(SCC(=O)OC(C)C)n2c2ccccc12 | -0.9 | 3.98µM* | -95.4%[10 µM] | 3.7%
Cc1ccc(-c2ccc(C(=O)NCc3ccccc3)o2)c2ccccc12 | -4.6 | 10.8% | · | ·
COc1cccc(C(=O)N2CCN(C(=O)c3cccc4ccccc34)CC2)c1OC | 5.7 | ? | -1.8% | 3.4%
SMILES | PI4K2A block | HTT aggregate | HTT cytoprotect | GALK inh
COc1ccc(-c2coc3ccc(O[C@@H]4O[C@@H](COC(C)=O)[C@@H](OC(C)=O)[C@@H](OC(C)=O)[C@H]4OC(C)=O)cc3c2=O)cc1 | · | · | -38.4% | ·
O=C(CSc1nnc(-c2cccnc2)n1C1CCCCC1)N1CCCC1 | -1.7 | · | · | ·
COC(=O)[C@](C)(N)Cc1ccc(O)cc1 | · | · | -8.5%[1.9 µM] | ·
CC(NC(=O)OCc1ccccc1)C(=O)N1CC(O)CC1C(=O)O (stereo unspecified) | -2.1 | · | 0.1µM* | 0.6%
COc1ccc(N=Cc2cc3c(cc2O)OC(N)=C(C#N)C3c2ccccc2)cc1 (stereo unspecified) | -0.3 | 7.94µM* | 6.8%[1.9 µM] | -2.1%
Brc1ccc2[nH]c3c(c2c1)CCC3 | -1.8 | 24.3%[9.22 µM] | 25.0%[10 µM] | -3.8%
Cc1cccc(NC(=S)NC(C)(C)CC(C)(C)C)c1 | 2.3 | ? | 8.91µM* | 11.1%
Cc1ccc(S(=O)(=O)Nc2ccc(Br)cc2/C=N/n2cnnc2)cc1 | -5.1 | 2.24µM* | -25.8% | -0.3%
CCCN(CCC)S(=O)(=O)c1ccc(C(=O)Nc2nnc(CSC)o2)cc1 | 2.0 | 11.2µM* | -42.5% | -0.2%
CCCCCN1CCCCC(NC(=O)C(C)(C)C)C1=O (stereo unspecified) | 1.4 | · | · | ·
Cn1c(N=Nc2ccccc2)nc2ccccc21 | -87.3* | -19.7% | · | 9.8%
CCC(=O)NC(c1ccccc1OC)c1ccc2cccnc2c1O (stereo unspecified) | 4.9 | 3.16µM* | -71.6%[10 µM] | -0.3%
